The campaign covered roughly 5,500 compounds. About 2,000 (36%) were called active. About 18% were inconclusive and are not listed. Rule as the data show it: active = normalized growth mostly below about 0.91 (no sharp cut-off); inconclusive = no clear call, values can overlap the other calls; inactive = mostly above about 0.92. The list shows a part of the results.
Assay: chemical genetic growth profiling, strain panel (AID 1159580);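 also: tested at 20 µM; growth read once vehicle control cultures reached saturation at 30 °C; 1 = growth at the plate median or of vehicle wells; lower values mean less growth of the strain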
Details: S. cerevisiae deletion strains, growth OD

Measured: normalized growth

CCCCCCCCCCCCCCCC(=O)OC(CC(=O)O)C[N+](C)(C)C (stereo unspecified)
inactive: locus YAL040C, strain CLN3, hits give low values 1.07 | locus YPL241C, strain CIN2, hits give low values 0.976
active: locus YCL061C, strain MRC1 (second series), hits give low values 0.492 | locus YDR150W, strain NUM1, hits give low values 0.56 | locus YDR363W, strain ESC2, hits give low values 0.784 | locus YER002W, strain NOP16, hits give low values 0.424 | locus YGR229C, strain SMI1, hits give low values 0.0686 | locus YJR075W, strain HOC1, hits give low values 0.724 | locus YMR263W, strain SAP30, hits give low values 0.584 | locus YNL153C, strain GIM3, hits give low values 0.0876 | locus YNL175C, strain NOP13, hits give low values 0.0754 | locus YNL197C, strain WHI3, hits give low values 0.0681 | locus YNL224C, strain SQS1, hits give low values 0.0761 | locus YNL322C, strain KRE1, hits give low values 0.354 | locus YOR083W, strain WHI5 (second series), hits give low values 0.0749 | locus YPL055C, strain LGE1, hits give low values 0.383

Reference: PubChem BioAssay AID1159580 (chemical genetic matrix, 2015)
